ATXN2 expr inh – ATXN2 expression inhibition; HEK-293 ATXN2-luciferase reporter, luminescence, 24 h; Potency, µM (titrated, usually from 57 µM), usual class: inhibitors; 360,000 compounds, 0.72% hits; AID 1745845; note: nearly all actives have a fitted effect of over 55% in size
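ATXN2-luciferase reporter cells (luciferase flanked by upstream and downstream ATXN2 gene portions) were treated 24 h at 37 °C with compounds at up to 57 uM. SteadyGlo luminescence gave expression; GF-AFC fluorescence gave viability.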
ATXN viability – viability counter-screen for ATXN expression inhibitors; S2 cells (HEK-293 line with an ATXN2-luciferase reporter) viability, CellTiter-Fluor protease fluorescence, 24 h; Potency, µM (doses to about 56.7 µM), most hits filed as cytotoxic; 400,000 compounds, 0.49% hits; AID 651635; note: nearly all actives have a fitted effect of over 40% in size
HepG2 viability – kills HepG2 cells in TGF-b inhibitor counter-screen; HepG2 CAGA-GFP viability, ATP luminescence, 18 h; Potency, µM (highest dose often 46.1 µM), usual class: cytotoxic; 410,000 compounds, 0.76% hits; AID 588856
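HepG2 CAGA-GFP cells (1000/well, DMEM with 1% FBS) received compound, then TGF-beta at 500 pg/mL final, and were incubated 18 hours at 37 degrees C. Viability was read by CellTiter-Glo luminescence. Media-only wells were set as complete cell-killing and DMSO as no toxicity.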
DT40 TDP1 no CPT – qHTS for Inhibitors of human tyrosyl-DNA phosphodiesterase 1 (TDP1): qHTS in cells in absence of CPT; Potency, µM (doses to about 46.2 µM), hits mostly inhibitors; DT40 Tdp1-/- hTDP1 cells, no CPT, ATP luminescence, 48 h; 420,000 compounds, 15% hits; note: nearly all actives have a fitted effect of over 55% in size
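A cellular qHTS used chicken DT40 cells lacking endogenous Tdp1 but carrying stably transfected human TDP1. Compounds were applied without camptothecin, and cell growth kinetics were judged by ATP-dependent luminescence after ≥48 hr.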
TDP1 cell CPT – growth inhibition of DT40 Tdp1-/-;hTDP1 cells with camptothecin (screen for TDP1 inhibitors); chicken DT40 Tdp1-/-;hTDP1 cells + 20 nM CPT, ATP luminescence, 48 h; Potency, µM (doses to about 46.2 µM), usual class: inhibitors; AID 686979; 420,000 compounds, 12% hits; note: nearly all actives have a fitted effect of over 55% in size
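Cell growth measured by CellTiter-Glo luminescence after a minimum 48 h, 37 C compound exposure with 20 nM CPT in Tdp1-knockout DT40 cells stably expressing hTDP1, seeded 400/well; qHTS titration format.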
TGFb SMAD3 inh – blocks TGF-b signaling; Potency, µM (top dose mostly 46.1 µM), most hits filed as inhibitors; 410,000 compounds, 1.2% hits; HepG2 CAGA-GFP TGF-b/SMAD3 reporter, GFP fluorescence, 18 h; TGF-beta stimulated, 500 pg/mL final; note: nearly all actives have a fitted effect of over 65% in size
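Smad-responsive CAGA-GFP expression was quantified in HEPG2 cells exposed to compounds and 500 pg/mL final TGF-beta for 18 h at 37 degrees C; unstimulated wells defined full inhibition.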
Each line names hits and unclear results; the compound was inactive in the other large screens. An excerpt weighted towards active compounds, which were near 17% of everything screened. Calls come from the whole dose curve; as a rule, active = well fitted curve in the direction sought with a large enough effect; inconclusive = small, poorly fitted or top-dose-only effect, or another doubt; inactive = no such curve, though single readings can be large; an effect the other way counts as inactive or inconclusive.

Cc1ccc(C)c(N2CCN(C(=O)CCc3nc(-c4ccccc4Cl)no3)CC2)c1	DT40 TDP1 no CPT inconclusive, TDP1 cell CPT inconclusive, TGFb SMAD3 inh inconclusive
Cc1ccc(CNC(=O)c2oc3ccc(S(=O)(=O)N4CCOCC4)cc3c2C)cc1	DT40 TDP1 no CPT inconclusive
COc1cc2c(cc1OC)C(c1ccccc1)N(C(=O)c1ccccc1)CC2 (configuration not stated)	DT40 TDP1 no CPT inconclusive, TDP1 cell CPT inconclusive (no result: ATXN2 expr inh)
CC(C)(C)CNC(=O)c1cccc2c1C(=O)c1ccc(N3CCCC3)cc1S2(=O)=O	DT40 TDP1 no CPT 16.4µM, TDP1 cell CPT 20.6µM
Cc1cc(C2=NNC(=NCCc3ccccc3)SC2)c(C)n1CC1CCCO1 (configuration not stated)	DT40 TDP1 no CPT inconclusive, TDP1 cell CPT 16.4µM, TGFb SMAD3 inh inconclusive
O=C(NC(Cc1ccccc1)C(=O)N1CCCCCC1)c1ccccc1 (configuration not stated)	DT40 TDP1 no CPT inconclusive
O=[N+]([O-])c1ccc(Oc2cccc(C(F)(F)F)c2)nc1	DT40 TDP1 no CPT inconclusive, TDP1 cell CPT 13µM
Cc1ccc(C(=O)COC(=O)c2nc(Cl)ccc2Cl)cc1	none
COCCNC(=O)C1(C)CCCN(Cc2ccc(Oc3ccccc3)cc2)C1 (configuration not stated)	DT40 TDP1 no CPT 20.6µM, TDP1 cell CPT inconclusive
O=C(COC(=O)COc1ccc(Cl)cc1Br)NCCC1=CCCCC1	none
CCN1CCc2nc(N)sc2C1	DT40 TDP1 no CPT 29µM, TDP1 cell CPT inconclusive
CCOc1ccccc1C(=O)N1CCN(c2cccc(Cl)c2)CC1	DT40 TDP1 no CPT 0.16µM, TDP1 cell CPT 0.037µM, TGFb SMAD3 inh inconclusive
CCN(CC)S(=O)(=O)c1ccc(C(=O)NC(=S)N2CCCCC2C)cc1 (configuration not stated)	ATXN viability inconclusive, DT40 TDP1 no CPT 16µM, TDP1 cell CPT inconclusive (no result: ATXN2 expr inh)
Cc1ccccc1CN1N=C(/C=C/c2ccccc2)CCC1=O	DT40 TDP1 no CPT 23µM
COc1ccccc1C(=O)NCCNc1ccc([N+](=O)[O-])cc1Cl	ATXN viability inconclusive, TDP1 cell CPT inconclusive
O=S(=O)(Nc1nc(-c2sccc2Cl)cs1)c1cc(Cl)ccc1Cl	ATXN viability inconclusive, TGFb SMAD3 inh 11µM
Cc1nc(-c2ccc(S(=O)(=O)NCc3ccccc3Cl)cc2)co1	DT40 TDP1 no CPT inconclusive, TDP1 cell CPT inconclusive
COc1ccc(-c2onc(C)c2-c2cscn2)c(O)c1	none
CC1CCCCC1NC(=O)CN1CCN(S(=O)(=O)c2ccc(Br)s2)CC1 (configuration not stated)	TDP1 cell CPT inconclusive
COCCCNC(=O)c1ccc(-n2nc(C(F)(F)F)cc2-c2cccs2)cc1	none
c1cnc2c(OCc3cn4cccnc4n3)cccc2c1	DT40 TDP1 no CPT 29µM
CCOC(=O)C1=CCN(S(=O)(=O)c2ccccc2)C1c1ccccc1 (configuration not stated)	DT40 TDP1 no CPT inconclusive, TDP1 cell CPT inconclusive
c1cc2c3c(cccc3c1)NC1(CCCCCC1)N2	DT40 TDP1 no CPT 12µM, TDP1 cell CPT inconclusive
CCc1ccccc1N1C(=O)C2CC(C)=C(C)CC2C1=O (configuration not stated)	DT40 TDP1 no CPT inconclusive
COc1cccc(CNC(=O)c2c(C)nn(-c3ccc(F)cc3)c2-n2cccc2)c1	ATXN viability inconclusive (no result: DT40 TDP1 no CPT, TDP1 cell CPT)
COc1ccc(NC(=O)c2cccc(-n3c(C)ccc3C)c2)c(OC)c1	ATXN viability inconclusive, DT40 TDP1 no CPT 26µM, TDP1 cell CPT inconclusive
Cc1cccc2sc(N(CCN3CCOCC3)C(=O)CCS(=O)(=O)c3ccccc3)nc12	ATXN2 expr inh inconclusive, DT40 TDP1 no CPT 20.6µM, TDP1 cell CPT 16.4µM, TGFb SMAD3 inh inconclusive (no result: ATXN viability)
CCOc1ccc(Nc2nc(-c3c(C)nc4ccccn34)cs2)cc1	none (no result: ATXN viability, HepG2 viability, DT40 TDP1 no CPT, TDP1 cell CPT, TGFb SMAD3 inh)
COc1ccc(-c2cc(C(=O)NCc3cccc(C(F)(F)F)c3)[nH]n2)c(C)c1	DT40 TDP1 no CPT inconclusive, TDP1 cell CPT 26µM, TGFb SMAD3 inh inconclusive
O=C(OCc1nc2ccsc2c(=O)[nH]1)c1ccco1	none
CC(=O)Nc1ccccc1OC(C)C(=O)N1CC(C)CC(C)C1 (configuration not stated)	DT40 TDP1 no CPT 21µM, TDP1 cell CPT inconclusive
CCC1NC(=O)c2cccnc2-n2c1nc1cc(F)ccc1c2=O (configuration not stated)	none
C=CCn1c(=O)c2ccccc2n2c(SC(C)C(=O)Nc3nc(-c4ccccc4)cs3)nnc12 (configuration not stated)	DT40 TDP1 no CPT 3.7µM, TDP1 cell CPT 9.2µM
O=C(/C=C/c1cn(CC(O)CN2CCCCC2)c2ccccc12)c1cccs1 (configuration not stated)	DT40 TDP1 no CPT 16µM, TDP1 cell CPT inconclusive
COc1cccc(CN2CCN(C3CCN(c4ccccc4F)CC3)CC2CCO)c1 (configuration not stated)	DT40 TDP1 no CPT inconclusive, TDP1 cell CPT inconclusive
CC(C)c1ccc2oc(=O)cc(CN3CCCCC3)c2c1	DT40 TDP1 no CPT 23.1µM, TDP1 cell CPT 29.1µM
Nc1ccc(N=Nc2ccc(O)cc2)c(N)n1	DT40 TDP1 no CPT 15µM, TDP1 cell CPT 21µM (no result: ATXN viability)
COc1ccc(C)cc1NC(=O)c1ccc2c(O)c(S(=O)(=O)c3ccccc3)c(=O)[nH]c2c1	ATXN viability inconclusive
CCN1C(=O)[C@H]2[C@H]3CN=C(SCc4ccc(Cl)cc4)N3[C@@](Cc3ccccc3)(C(=O)OC)[C@H]2C1=O	DT40 TDP1 no CPT 12µM, TDP1 cell CPT inconclusive, TGFb SMAD3 inh inconclusive
Cc1ccc(-c2cc(O)cc3sc(=O)oc23)cc1C	ATXN viability inconclusive, DT40 TDP1 no CPT 21µM, TDP1 cell CPT inconclusive, TGFb SMAD3 inh inconclusive (no result: ATXN2 expr inh)
COc1ccccc1CNc1ncnc2sc(C(=O)N(C)C(C)C)c(C)c12	ATXN viability inconclusive, DT40 TDP1 no CPT inconclusive (no result: ATXN2 expr inh, HepG2 viability, TGFb SMAD3 inh)

High-throughput results (PubChem)
